Data on 40 compounds can be found in PubChem BioAssay (EPA / NIEHS).

Records with an inconclusive call do not appear. Activity calls are given as the source filed them. Rule for the calls: active = hit-call score of the fitted dose curve at least 0.9, where 1 is the maximum; inconclusive = response in the unintended direction; inactive = score below 0.9.

The nature of this assay: Tanguay_ZF_120hpf_CIRC_legacy: (Legacy) Oregon State University Tanguay Lab 120 Hour Post-fertilization zebrafish Assay for Circulatory Malformation (AID 2283651). Here is the method: Tanguay_ZF_120hpf_legacy is a whole embryo, multiplexed endpoint assay using zebrafish larvae exposed for 120 hours post fertilization on a 96-well plate.Tanguay_ZF_120hpf_CIRC_legacy is one of one assay component(s) measured or calculated from the Tanguay_ZF_120hpf_legacy assay. It is designed to make measurements of zebrafish development as detected with brightfield microscopy of developing zebrafish embryos.Data from the assay component Tanguay_ZF_120hpf_CIRC_legacy was analyzed into 1 assay endpoints. This assay endpoint, Tanguay_ZF_120hpf_CIRC_legacy, was analyzed in the positive analysis fitting direction relative to DMSO as the negative control and baseline of activity. Using a type of morphology reporter, gain-of-signal activity can be used to understand changes in developmentals as they relate to the whole embryo. To generalize the intended target to other relatable targets, this assay endpoint is annotated to the zebrafish development intended target family, where the subfamily is angiogenesis.
Zebrafish husbandry: Tropical 5D wild-type adult zebrafish were housed in at an approximate density of 1000 per 100 gallon tank at the Sinnhuber Aquatic Research Laboratory, Oregon State University, Corvallis, OR. Each tank was kept at standard laboratory conditions of 28C on a 14-h light/10-h dark photoperiod in fish water consisting of reverse osmosis water supplemented with a commercially available salt (Instant Ocean). Spawning funnels were placed into the tanks the night prior, and embryos were collected and staged. To increase bioavailability, the chorion was enzymatically removed using pronase (63.6mg/ml, >/= 3.5U/mg, Sigma-Aldrich: P5147) at 4 hours post fertilization (hpf) using a custom automated dechorionator.Chemical exposures: Six hpf dechorionated embryos were placed 1 embryo per well in a 96-well plate prefilled with 90 ul of EM using automated embryo placement systems (AEPS). Ten microliters of each row of dilution plate 2 was added to 2 exposure plates. The final DMSO concentration used was 0.64% (vol/vol). Thirty-two embryos were also exposed to 5uM trimethyltin chloride (positive control). Plates were sealed to prevent evaporation and foil covered to reduce light exposure and kept in a 28C incubator. Embryos were statically exposed until 120 hpf. At 24 hpf, embryos were assessed for photomotor response using a custom photomotor response analysis tool (PRAT) and for developmental toxicity endpoints (MO24: mortality at 24 hpf, DP: developmental progression, SM: spontaneous movement, and NC: notochord distortion). At 120 hpf, locomotor activity was measured using Viewpoint Zebralab and assessed for 18 endpoints. Zebrafish acquisition and analysis program (ZAAP), a custom program designed to inventory, acquire, and manage zebrafish data, was used to collect developmental endpoints as either present or absent (i.e., binary responses were recorded). If mortality occurred for an embryo (at either 24 or 120 hpf), the non-mortality endpoints were not measured.
`CCCCCCOCCO`: the compound was classed as inactive.
Consider `C=CCOC(=O)c1ccccc1C(=O)OCC=C`, for which the compound was classed as inactive.
The entry for `COC(=O)c1ccc(O)cc1` is “inactive”.
For `CC1=C(/C=C/C(C)=C/C=C/C(C)=C/CO)C(C)(C)CCC1`, the outcome was inactive.
The entry for `Cc1ccc2ncccc2c1` is “inactive”; for `Cc1nc(-c2ccc3c(c2)CCN(CCC2CCC(NC(=O)/C=C/c4ccc(F)cc4)CC2)CC3)no1` (stereo not given) it is “inactive”.
Turning to `CCc1c(C(=O)NN2CCCCC2)nn(-c2ccc(Cl)cc2Cl)c1-c1ccc(Br)cc1`, the outcome was inactive.
The entry for `Cc1ccc(C(C)C)c(O)c1` is “inactive”.
To `CC(=O)C(C)=CC1C(C)=CCCC1(C)C` (stereo not given) belongs “inactive”; to `CCCCCCCCCCCC(=O)OC`, “inactive”; to `NC(=O)Cn1c(=O)cc(CCN2CCN(c3nccc4sccc34)CC2)c2ccc(F)cc21`, “inactive”.
To `CCCCOC(=O)CCCCCCCCC(=O)OCCCC` belongs “inactive”; to `Nc1nc(N)c2nc(CNc3ccc(C(=O)N[C@@H](CCC(=O)O)C(=O)O)cc3)cnc2n1`, “inactive”.
As for `CC1(C)CC(N=C=O)CC(C)(CN=C=O)C1` (stereo not given), the outcome was inactive.
To `CCCCN(CCCC)CCCC` belongs “inactive”; to `COc1ccc(C)cc1N`, “inactive”; to `O=C(OCCCCCOC(=O)c1ccccc1)c1ccccc1`, “inactive”.
To `FC(F)(F)C(F)(F)C(F)(F)C(F)(F)C(F)(F)C(F)(F)CCI` belongs “inactive”.
The entry for `CC(=O)OCCOCCOCCOC(C)=O` is “inactive”.
Regarding `COCCOCCOC`, the call was inactive.
For the compound `CC(=O)Oc1ccccc1C(=O)O`, the compound was called inactive.
Consider `CCCCCCCCCCCCCCCC`, for which the compound was called inactive.
To `COc1cc(-c2nc(NC(=O)c3cc4cc(C)cc(C)c4n3CC(=O)O)sc2CCC2CCCCC2)c(OC)cc1Cl` belongs “inactive”; to `CCCCc1ccc2c(n1)[C@@H](c1ccc(OC)cc1C[C@H](C)C(=O)O)[C@H](C(=O)O)[C@H]2c1ccc2c(c1)OCO2`, “inactive”.
Turning to `COc1ccc(S(=O)(=O)N2C(=O)[C@@](c3ccccc3OC)(N3C[C@H](O)C[C@H]3C(=O)N(C)C)c3cc(Cl)ccc32)c(OC)c1`, the call was inactive.
For `Cc1oc(-c2ccccc2)nc1CCOc1cccc2c1ccn2CCC(=O)O`, the compound was called inactive.
Regarding `CNC(=O)[C@H]1O[C@@H](n2cnc3c(NCc4cc(Cl)ccc4OCc4cc(C)no4)ncnc32)[C@H](O)[C@@H]1N`, the call was inactive.
The entry for `Clc1cc(Cl)c(Cl)cc1Cl` is “inactive”; for `Cc1nc(C)nc(N2C[C@@H](C)N(c3ccnc([C@@H](C)O)n3)[C@@H](C)C2)n1` it is “inactive”; for `Nc1ccc2c(c1)C(=O)c1ccccc1C2=O` it is “inactive”.
As for `C[C@]12C=CC(=O)C=C1CC[C@@H]1[C@@H]2C(=O)C[C@@]2(C)[C@H]1CC[C@]2(O)C(=O)CO`, the outcome was inactive.
To `CCOC(=O)C(C)(C)Oc1ccc(Cl)cc1` belongs “inactive”; to `CCNc1cccc(C)c1`, “inactive”; to `O=[N+]([O-])C(CO)(CO)CO`, “inactive”.
On to `CCOC(=O)CCC(=O)OCC`, for which the compound was called inactive.
In the case of `Nc1ccccc1N`, the compound was called inactive.
To `CCCCCCCCCCC` belongs “inactive”; to `CN[C@H]1CC[C@@H](c2ccc(Cl)c(Cl)c2)c2ccc(S(N)(=O)=O)cc21`, “inactive”.
Consider `Cc1cc(=O)[nH]c(=S)[nH]1`, for which the compound was classed as inactive.
Turning to `Cc1cccc(Nc2cc(Cl)nc(SCC(=O)O)n2)c1C`, the call was inactive.
